Experimental data published in PubChem BioAssay AID540256 (National Center for Advancing Translational Sciences (NCATS), 2011).
The campaign covered roughly 300,000 compounds. About 3,700 (1.2%) were called active. About 20% were inconclusive and are not listed. Calls come from the whole dose curve; tested in HEK293 cells. Shown is part of a subset that was picked to be rich in actives. A call without a number means that no potency is given here.

Assay: qHTS for Inhibitors of binding or entry into cells for Lassa Virus; note: nearly all actives have a fitted effect of over 50% in size
Conditions: Lassa virus pseudotype entry inhibition, cell reporter; series mostly up to 37.9 µM
Potency is the fitted concentration of half-maximal effect.

Which Potency does the source give for O=C(CCC1CCCCC1)Nc1cc(C(F)(F)F)ccc1N1CCOCC1 here?
The Potency was “inactive”.

For CCC(=O)OCCNc1nc(-c2ccccc2)nc2ccccc12, which Potency is on record?
The Potency was “inactive”.

For CN(C)S(=O)(=O)c1cccc(NC(=S)N/N=C/C(=O)c2ccccc2)c1, which Potency is on record?
Its Potency is “inactive”.

With COc1cc(C2C(C(=O)c3cccs3)=C(O)C(=O)N2CCN2CCOCC2)ccc1OCCC(C)C (stereo not drawn) as the compound, how does the Potency read?
Its Potency is “inactive”.

For COc1ccc(OCCCC(=O)NCCc2ccccc2)cc1, which Potency is on record?
The Potency was “inactive”.

For COc1cccc(/C=N/Nc2ncc(C(F)(F)F)cc2Cl)c1O, which Potency is on record?
Its Potency is 7.94 µM (active).

For O=C(CCNC(=O)c1ccccc1Cl)NN=Cc1ccco1, which Potency is on record?
Its Potency is “inactive”.

For NC(=O)Cc1nc2scc(-c3ccc(Cl)cc3)c2c(=O)[nH]1, which Potency is on record?
The Potency was “inactive”.

Which Potency does the source give for O=C(CC(=O)Nc1ccc(Cl)c(Cl)c1)N/N=C/c1ccc(O)cc1 here?
Its Potency is “inactive”.

For CCOc1ccc(C(=O)Nc2ccc3nc4c(c(Nc5ccccc5OC)c3c2)CCCC4)cc1, which Potency is on record?
Its Potency is 11.2 µM (active).

Which Potency does the source give for CCC1(C)Cc2c(sc3nc4n(c(=O)c23)CCCS4)CO1 (stereo not drawn) here?
Its Potency is “inactive”.

Which Potency does the source give for CCOc1ccc(-n2c(SCC(=O)Nc3cc(C(=O)O)ccc3Cl)nc3ccccc3c2=O)cc1 here?
The Potency was “inactive”.

For O=C(NNC(=O)c1ccc(-c2ccccc2)cc1)Nc1ccccc1, which Potency is on record?
Its Potency is “inactive”.

Which Potency does the source give for CCN(CC)S(=O)(=O)c1ccc(N(C)Cc2cccc(OC)c2OC)nc1 here?
The Potency was “inactive”.

Which Potency does the source give for CCOc1ccc(NS(=O)(=O)c2ccc(C(=O)NC3CCN(Cc4ccccc4)CC3)cc2)cc1 here?
Its Potency is “inactive”.

With Cc1ccc(NC2CCCN(C(=O)CCc3cn[nH]c3)C2)cc1C (stereo not drawn) as the compound, how does the Potency read?
The Potency was “inactive”.

For C/C(=N\NC(=O)COc1ccc(C)cc1[N+](=O)[O-])c1ccc2c(c1)OCCO2, which Potency is on record?
The Potency was “inactive”.

With CC1(C(=O)N/N=C/c2cc3c(cc2Br)OCO3)CC1(Br)Br (stereo not drawn) as the compound, how does the Potency read?
Its Potency is “inactive”.

With CN(C)S(=O)(=O)c1cccc(NC(=O)COC(=O)/C=C/c2cccs2)c1 as the compound, how does the Potency read?
Its Potency is “inactive”.

With COc1ccc(NC(=O)c2ccc3nc(C(C)C)oc3c2)cc1OC as the compound, how does the Potency read?
The Potency was “inactive”.

With COc1ccc(-c2nc3sc(CCNC(=O)C(C)(C)C)c(C)n3n2)cc1 as the compound, how does the Potency read?
Its Potency is “inactive”.

With COc1cc2c(cc1OC)CN(C(=O)c1cc(S(=O)(=O)N3CCCCC3)ccc1Cl)CC2 as the compound, how does the Potency read?
The Potency was “inactive”.

With O=C(CCNC(=O)c1ccc(Br)cc1)Nc1cccc(S(=O)(=O)N2CCCCC2)c1 as the compound, how does the Potency read?
Its Potency is “inactive”.

With O=c1[nH]c2c(c(=O)n1-c1ccccc1)CCO2 as the compound, how does the Potency read?
The Potency was “inactive”.

With Cc1nc(/N=C(\N)NC(=O)NC2CCCCC2)nc2ccccc12 as the compound, how does the Potency read?
Its Potency is 22.4 µM (active).

For CC(Nc1nc(N2CCOCC2)nc2ccccc12)c1ccccc1 (stereo not drawn), which Potency is on record?
The Potency was “inactive”.

Which Potency does the source give for COc1ccc(NC(=O)Nc2ccc3nsnc3c2)cc1 here?
Its Potency is “inactive”.

For O=S(=O)(c1ccc(Br)cc1)c1nc(-c2ccccc2)oc1NCc1cccnc1, which Potency is on record?
Its Potency is “inactive”.

For CCOc1ccc(-c2cc(C(=O)N/N=C/c3ccc(O)cc3)c3ccccc3n2)cc1, which Potency is on record?
The Potency was 1.41 µM (active).

With O=C(COc1ccccc1F)Nc1nc(-c2ccccn2)cs1 as the compound, how does the Potency read?
The Potency was “inactive”.

For Cc1ccccc1N1CC(C(=O)Nc2nnc(SCCC3OCCO3)s2)CC1=O (stereo not drawn), which Potency is on record?
Its Potency is “inactive”.

For Cc1ccc(SCC(=O)N2CCN(c3ccc(F)cc3)CC2)cc1, which Potency is on record?
Its Potency is “inactive”.

For O=C(c1cc(C(=O)N2CCN(c3ccc(F)cc3)CC2)cc([N+](=O)[O-])c1)N1CCN(c2ccc(F)cc2)CC1, which Potency is on record?
Its Potency is “inactive”.

With CC1CCCN(CC(=O)Nc2cc(Cl)ccc2Oc2ccccc2)C1 (stereo not drawn) as the compound, how does the Potency read?
The Potency was “inactive”.

With COc1ccccc1N1CC(C(=O)Nc2nnc(SCC(=O)NCC3CCCO3)s2)CC1=O (stereo not drawn) as the compound, how does the Potency read?
Its Potency is “inactive”.

Which Potency does the source give for c1ccc2c(c1)[I+]c1ccccc1-2 here?
The Potency was 0.259 µM (active).

With O=C(c1ccccc1Oc1ccccc1)N1CCN(c2ccc(F)cc2)CC1 as the compound, how does the Potency read?
The Potency was “inactive”.

For COc1cccc(Nc2ncccc2C(=O)O)c1, which Potency is on record?
The Potency was “inactive”.

For O=C(N/C(=C/c1ccc(Cl)cc1)C(=O)N1CCCCC1)c1ccco1, which Potency is on record?
Its Potency is “inactive”.

For COc1ccc(Cc2nnc(N/N=C/c3ccccc3O)[nH]c2=O)cc1OC, which Potency is on record?
The Potency was 3.98 µM (active).

With COc1cc(NC(=O)CSc2ccc(-c3cccnc3)nn2)cc(OC)c1 as the compound, how does the Potency read?
The Potency was “inactive”.

With CN(C)S(=O)(=O)c1cccc(NC(=O)Cc2ccsc2)c1 as the compound, how does the Potency read?
Its Potency is 2.82 µM (active).

For Cc1ccc(-c2nnc(-c3ccc(NC(=O)c4cccs4)cc3)o2)cc1, which Potency is on record?
The Potency was 7.3 µM (active).

Which Potency does the source give for COC(=O)c1cnc(N2CCN(c3ccccc3OC)CC2)c2ccccc12 here?
The Potency was “inactive”.

For COC(=O)C=C[C@H]1c2ccccc2[C@@H](OC)[C@@H]1C, which Potency is on record?
Its Potency is “inactive”.

With COc1ccccc1CNS(=O)(=O)c1cc(C(=O)NCc2ccccn2)c(Cl)cc1Cl as the compound, how does the Potency read?
Its Potency is “inactive”.

For CN(C(=O)CSc1cccc[n+]1[O-])C1CCCCC1, which Potency is on record?
Its Potency is “inactive”.

For CC(C)CC(=O)c1c[nH]c(C(=O)NCc2ccccc2)c1, which Potency is on record?
The Potency was 7.94 µM (active).

With c1ccc(C(c2ccccc2)N2CCN(Cc3nnnn3C3CCCCC3)CC2)cc1 as the compound, how does the Potency read?
The Potency was 11.6 µM (active).

For c1ccc2c(NC3C4CC5CC(C4)CC3C5)nc(N3CCOCC3)nc2c1 (stereo not drawn), which Potency is on record?
Its Potency is “inactive”.

Which Potency does the source give for CC(C)(C)OC(=O)NNc1c2ccccc2nc2ccccc12 here?
Its Potency is 12.6 µM (active).

With CNC(=O)COC(=O)c1cc(-c2ccc(OC)cc2)nc2ccccc12 as the compound, how does the Potency read?
Its Potency is “inactive”.

For N=C1c2ccccc2-c2ccccc21, which Potency is on record?
Its Potency is “inactive”.
